The record followed here is PMC7862700, “An all-to-all approach to the identification of sequence-specific readers for epigenetic DNA modifications on cytosine”.

Holding throughout (assay): DAPPL (digital affinity profiling via proximity ligation, sequencing); 10 mM Tris-HCl pH 7.5, 50 mM NaCl, 1 mM DTT, 4% glycerol, room temperature, 30 min; GST-TFs on glutathione beads, 16-mer random dsDNA library, 0.1% formaldehyde crosslink after washing; high values mean tight binding
The target of one test is T1, FLI1 (Homo sapiens, UniProt Q01543 1-452).
T1 sequence: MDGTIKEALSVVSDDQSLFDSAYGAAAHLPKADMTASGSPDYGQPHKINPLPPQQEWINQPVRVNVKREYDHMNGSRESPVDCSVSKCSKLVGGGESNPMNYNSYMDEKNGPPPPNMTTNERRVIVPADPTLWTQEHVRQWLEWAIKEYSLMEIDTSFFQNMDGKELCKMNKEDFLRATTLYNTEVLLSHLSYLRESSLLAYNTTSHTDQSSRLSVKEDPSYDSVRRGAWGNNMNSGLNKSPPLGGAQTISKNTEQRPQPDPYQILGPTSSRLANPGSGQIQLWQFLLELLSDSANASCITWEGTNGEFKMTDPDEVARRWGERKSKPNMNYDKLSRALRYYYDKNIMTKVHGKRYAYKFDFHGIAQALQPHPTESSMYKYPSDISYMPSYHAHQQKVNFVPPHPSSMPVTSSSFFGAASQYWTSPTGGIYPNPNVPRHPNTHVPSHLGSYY
The note with it: protein: recombinant; tags: N-terminal GST; dsDNA, one strand shown. In outline: (§1)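 Binding signal is defined as a hexamer's read frequency for one factor over its frequency for the tag-only sample. To obtain reads, GST-fused human transcription factors were expressed in yeast, captured on glutathione beads, barcoded with DNA and pooled with that sample. Pools met 200 nmole of a 16-mer random double-stranded DNA library in Tris/NaCl/DTT/glycerol buffer for 30 min at room temperature before washing, 0.1% formaldehyde crosslinking, proximity ligation (BsaI/T4 ligase, 1 h, 37 °C), PCR and Illumina NextSeq500 sequencing.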

For a further test, the target named is T2, ELK1 (Homo sapiens, UniProt P19419 1-428).
T2 sequence: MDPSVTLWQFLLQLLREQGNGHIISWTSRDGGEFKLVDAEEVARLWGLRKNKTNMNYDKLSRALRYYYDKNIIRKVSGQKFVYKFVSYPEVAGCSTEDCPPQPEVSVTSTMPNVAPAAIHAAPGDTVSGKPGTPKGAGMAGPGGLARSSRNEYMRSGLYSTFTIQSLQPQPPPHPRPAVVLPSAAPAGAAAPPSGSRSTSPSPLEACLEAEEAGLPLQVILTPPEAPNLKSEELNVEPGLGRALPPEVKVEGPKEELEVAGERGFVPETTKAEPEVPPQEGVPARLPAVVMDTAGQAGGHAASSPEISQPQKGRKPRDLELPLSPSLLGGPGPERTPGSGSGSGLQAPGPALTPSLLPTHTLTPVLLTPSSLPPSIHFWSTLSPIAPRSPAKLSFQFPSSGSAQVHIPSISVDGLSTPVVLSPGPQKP
The note with it: protein: recombinant; tags: N-terminal GST; dsDNA, one strand shown. In outline: as §1

A further test concerns the target T3, ERG (Homo sapiens, UniProt P11308 1-479).
T3 sequence: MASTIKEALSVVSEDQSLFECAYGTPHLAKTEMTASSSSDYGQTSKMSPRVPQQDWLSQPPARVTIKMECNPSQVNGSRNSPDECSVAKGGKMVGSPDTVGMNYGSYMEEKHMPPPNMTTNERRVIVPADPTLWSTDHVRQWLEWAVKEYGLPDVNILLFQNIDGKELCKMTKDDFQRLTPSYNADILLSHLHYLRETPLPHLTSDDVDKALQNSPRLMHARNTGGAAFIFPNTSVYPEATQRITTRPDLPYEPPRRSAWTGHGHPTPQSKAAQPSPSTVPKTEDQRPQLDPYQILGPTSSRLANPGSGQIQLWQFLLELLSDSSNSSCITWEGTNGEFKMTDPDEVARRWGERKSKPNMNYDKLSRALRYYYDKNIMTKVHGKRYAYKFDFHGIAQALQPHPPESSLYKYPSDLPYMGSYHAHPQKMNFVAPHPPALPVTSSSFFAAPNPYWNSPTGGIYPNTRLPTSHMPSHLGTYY
The note with it: protein: recombinant; tags: N-terminal GST; dsDNA, one strand shown. The method, boiled down: as §1

Another test addresses ELF1 (Homo sapiens, UniProt P32519 1-619). The note with it: protein: recombinant; tags: N-terminal GST; dsDNA, one strand shown. The method, boiled down: as §1
The target of a further test is T4, EHF (Homo sapiens, UniProt Q9NZC4 1-300).
T4 sequence: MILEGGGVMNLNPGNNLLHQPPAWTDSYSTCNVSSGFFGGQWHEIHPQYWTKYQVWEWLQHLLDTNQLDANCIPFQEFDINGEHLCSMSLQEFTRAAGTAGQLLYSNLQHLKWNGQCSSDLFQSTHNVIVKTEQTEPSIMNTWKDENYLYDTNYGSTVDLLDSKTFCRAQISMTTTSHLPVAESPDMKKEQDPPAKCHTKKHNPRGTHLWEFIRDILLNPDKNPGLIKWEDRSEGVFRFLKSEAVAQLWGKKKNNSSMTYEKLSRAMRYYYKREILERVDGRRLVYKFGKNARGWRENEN
The note with it: protein: recombinant; tags: N-terminal GST; dsDNA, one strand shown. In outline: as §1

For the next test, the target named is SPI1 (Homo sapiens, UniProt P17947 1-270). The note with it: protein: recombinant; tags: N-terminal GST; dsDNA, one strand shown. In outline:
as §1

A further test addresses SPIB (Homo sapiens, UniProt Q01892 1-262). The note with it: protein: recombinant; tags: N-terminal GST; dsDNA, one strand shown. The method, boiled down: as §1
Another test addresses T5, ELK3 (Homo sapiens, UniProt P41970 1-407).
T5 sequence: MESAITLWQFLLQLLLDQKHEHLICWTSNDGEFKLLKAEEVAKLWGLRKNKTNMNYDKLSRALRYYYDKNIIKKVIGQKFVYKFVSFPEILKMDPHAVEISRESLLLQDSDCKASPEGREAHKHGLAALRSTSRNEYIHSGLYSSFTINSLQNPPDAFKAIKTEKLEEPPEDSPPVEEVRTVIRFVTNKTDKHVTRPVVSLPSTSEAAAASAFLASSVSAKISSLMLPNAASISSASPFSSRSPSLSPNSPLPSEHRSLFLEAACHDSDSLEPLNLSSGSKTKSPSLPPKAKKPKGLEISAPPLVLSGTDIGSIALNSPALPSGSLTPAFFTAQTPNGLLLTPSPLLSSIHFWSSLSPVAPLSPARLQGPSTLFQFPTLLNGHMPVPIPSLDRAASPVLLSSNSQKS
The note with it: protein: recombinant; tags: N-terminal GST; dsDNA, one strand shown. In outline:
as §1

Another test addresses T6, FEV (Homo sapiens, UniProt Q99581 1-238).
T6 sequence: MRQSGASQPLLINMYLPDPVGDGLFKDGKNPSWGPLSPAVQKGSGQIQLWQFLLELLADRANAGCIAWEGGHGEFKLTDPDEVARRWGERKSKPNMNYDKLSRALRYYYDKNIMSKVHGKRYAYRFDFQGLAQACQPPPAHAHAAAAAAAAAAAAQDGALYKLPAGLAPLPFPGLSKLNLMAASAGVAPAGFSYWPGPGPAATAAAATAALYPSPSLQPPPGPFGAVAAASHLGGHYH
The note with it: protein: recombinant; tags: N-terminal GST; dsDNA, one strand shown. In outline: as §1

Another test concerns the target ETV5 (Homo sapiens, UniProt P41161 1-510). The note with it: protein: recombinant; tags: N-terminal GST; dsDNA, one strand shown. The method, boiled down:
as §1

The target of another test is HSF1 (Homo sapiens, UniProt Q00613 1-529). The note with it: protein: recombinant; tags: N-terminal GST; chain copies: 3; dsDNA, one strand shown. In outline:
as §1

Another test has as its target ELF4 (Homo sapiens, UniProt Q99607 1-663). The note with it: protein: recombinant; tags: N-terminal GST; dsDNA, one strand shown. In outline: as §1
In another test the target is T7, ELK4 (Homo sapiens, UniProt P28324-2 1-405).
T7 sequence: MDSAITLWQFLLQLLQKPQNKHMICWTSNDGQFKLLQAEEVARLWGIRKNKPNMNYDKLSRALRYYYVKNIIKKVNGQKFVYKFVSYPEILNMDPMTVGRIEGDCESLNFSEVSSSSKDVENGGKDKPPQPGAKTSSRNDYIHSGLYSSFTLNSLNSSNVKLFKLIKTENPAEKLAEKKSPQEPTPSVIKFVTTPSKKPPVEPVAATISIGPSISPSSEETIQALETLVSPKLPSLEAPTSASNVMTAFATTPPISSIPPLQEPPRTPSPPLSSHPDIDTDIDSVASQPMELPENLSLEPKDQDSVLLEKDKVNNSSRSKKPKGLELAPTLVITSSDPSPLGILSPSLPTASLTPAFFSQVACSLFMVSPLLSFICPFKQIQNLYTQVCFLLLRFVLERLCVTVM
The note with it: protein: recombinant; tags: N-terminal GST; dsDNA, one strand shown. The method, boiled down:
as §1

Another test concerns the target T8, ETV2 (Homo sapiens, UniProt O00321 1-342).
T8 sequence: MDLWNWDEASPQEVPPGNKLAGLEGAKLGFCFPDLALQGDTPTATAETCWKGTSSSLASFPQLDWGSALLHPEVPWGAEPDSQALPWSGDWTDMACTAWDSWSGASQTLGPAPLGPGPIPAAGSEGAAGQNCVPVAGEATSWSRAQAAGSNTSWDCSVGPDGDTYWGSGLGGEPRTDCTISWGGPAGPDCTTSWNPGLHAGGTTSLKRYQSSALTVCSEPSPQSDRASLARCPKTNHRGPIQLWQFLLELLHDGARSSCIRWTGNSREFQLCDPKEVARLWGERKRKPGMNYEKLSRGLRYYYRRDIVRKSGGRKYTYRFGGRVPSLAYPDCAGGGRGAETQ
The note with it: protein: recombinant; tags: N-terminal GST; dsDNA, one strand shown. The method, boiled down:
as §1

Another test deals with T9, ELF3 (Homo sapiens, UniProt P78545 1-371).
T9 sequence: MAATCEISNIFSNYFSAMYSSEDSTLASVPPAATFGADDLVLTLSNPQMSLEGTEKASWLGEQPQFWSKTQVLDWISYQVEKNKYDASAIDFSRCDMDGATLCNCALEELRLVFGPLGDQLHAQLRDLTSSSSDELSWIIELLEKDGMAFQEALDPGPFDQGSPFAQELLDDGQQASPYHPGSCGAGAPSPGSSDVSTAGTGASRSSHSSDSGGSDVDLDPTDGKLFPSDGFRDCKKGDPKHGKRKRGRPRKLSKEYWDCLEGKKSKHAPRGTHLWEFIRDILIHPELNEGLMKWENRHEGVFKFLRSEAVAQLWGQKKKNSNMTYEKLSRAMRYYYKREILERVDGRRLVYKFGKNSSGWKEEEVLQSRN
The note with it: protein: recombinant; tags: N-terminal GST; dsDNA, one strand shown. The method, boiled down:
as §1

A further test addresses CRX (Homo sapiens, UniProt O43186 1-299). The note with it: protein: recombinant; tags: N-terminal GST; dsDNA, one strand shown. In outline:
as §1

In another test the target is ETV1 (Homo sapiens, UniProt P50549 1-477). The note with it: protein: recombinant; tags: N-terminal GST; dsDNA, one strand shown. The method, boiled down:
as §1

HSF1, sequence (Q00613 whole entry): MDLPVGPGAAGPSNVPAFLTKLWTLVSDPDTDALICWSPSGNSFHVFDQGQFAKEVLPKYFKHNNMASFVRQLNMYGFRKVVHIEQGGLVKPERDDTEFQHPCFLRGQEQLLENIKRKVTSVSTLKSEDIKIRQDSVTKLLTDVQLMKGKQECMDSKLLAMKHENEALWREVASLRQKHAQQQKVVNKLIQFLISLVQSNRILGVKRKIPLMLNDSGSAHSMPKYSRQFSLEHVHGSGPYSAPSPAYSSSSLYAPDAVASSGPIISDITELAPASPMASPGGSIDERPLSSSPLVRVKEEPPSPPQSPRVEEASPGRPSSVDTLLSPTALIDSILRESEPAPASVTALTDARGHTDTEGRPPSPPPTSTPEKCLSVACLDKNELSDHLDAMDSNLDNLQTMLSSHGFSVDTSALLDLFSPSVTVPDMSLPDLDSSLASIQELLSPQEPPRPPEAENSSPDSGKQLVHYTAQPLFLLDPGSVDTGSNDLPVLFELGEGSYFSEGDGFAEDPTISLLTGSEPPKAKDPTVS
ETV1, sequence (P50549 whole entry): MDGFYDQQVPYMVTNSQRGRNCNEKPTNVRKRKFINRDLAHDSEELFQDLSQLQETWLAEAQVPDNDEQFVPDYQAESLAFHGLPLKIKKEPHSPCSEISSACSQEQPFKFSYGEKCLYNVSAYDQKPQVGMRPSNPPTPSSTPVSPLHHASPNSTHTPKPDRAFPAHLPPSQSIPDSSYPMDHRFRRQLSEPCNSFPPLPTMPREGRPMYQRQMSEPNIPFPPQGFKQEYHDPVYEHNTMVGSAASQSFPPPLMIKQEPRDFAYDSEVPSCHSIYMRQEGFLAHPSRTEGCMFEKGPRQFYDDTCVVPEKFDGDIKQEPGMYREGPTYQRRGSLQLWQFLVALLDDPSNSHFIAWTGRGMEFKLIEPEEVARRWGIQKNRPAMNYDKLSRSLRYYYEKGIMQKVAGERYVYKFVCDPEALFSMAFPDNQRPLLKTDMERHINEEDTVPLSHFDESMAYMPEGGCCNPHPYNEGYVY
ELF4, sequence (Q99607 whole entry): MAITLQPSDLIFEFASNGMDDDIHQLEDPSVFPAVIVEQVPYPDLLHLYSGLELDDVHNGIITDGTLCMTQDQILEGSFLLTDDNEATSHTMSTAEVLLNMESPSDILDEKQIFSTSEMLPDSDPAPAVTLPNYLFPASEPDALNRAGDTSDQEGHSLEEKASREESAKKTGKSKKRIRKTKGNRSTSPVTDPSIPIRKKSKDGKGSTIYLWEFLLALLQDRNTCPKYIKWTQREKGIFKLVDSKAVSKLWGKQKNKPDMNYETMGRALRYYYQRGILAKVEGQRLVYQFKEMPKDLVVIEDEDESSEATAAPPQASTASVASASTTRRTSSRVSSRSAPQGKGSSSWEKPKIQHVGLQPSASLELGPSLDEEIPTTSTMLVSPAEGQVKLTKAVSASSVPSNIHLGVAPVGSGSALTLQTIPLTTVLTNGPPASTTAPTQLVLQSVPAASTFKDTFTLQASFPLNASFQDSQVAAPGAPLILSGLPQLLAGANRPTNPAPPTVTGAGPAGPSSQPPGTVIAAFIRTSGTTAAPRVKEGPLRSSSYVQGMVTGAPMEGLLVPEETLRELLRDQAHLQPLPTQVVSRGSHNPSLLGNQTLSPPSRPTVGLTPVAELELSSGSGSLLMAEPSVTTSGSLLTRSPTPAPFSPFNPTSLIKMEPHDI
SPIB, sequence (Q01892 whole entry): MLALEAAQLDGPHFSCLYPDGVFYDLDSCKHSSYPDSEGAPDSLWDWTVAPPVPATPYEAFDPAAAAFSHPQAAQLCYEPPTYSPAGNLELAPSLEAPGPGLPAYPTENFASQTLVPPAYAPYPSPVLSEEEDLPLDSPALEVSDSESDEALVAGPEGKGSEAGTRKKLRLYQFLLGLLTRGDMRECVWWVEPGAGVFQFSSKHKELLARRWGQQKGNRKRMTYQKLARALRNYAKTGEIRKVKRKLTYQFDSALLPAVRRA
CRX, sequence (O43186 whole entry): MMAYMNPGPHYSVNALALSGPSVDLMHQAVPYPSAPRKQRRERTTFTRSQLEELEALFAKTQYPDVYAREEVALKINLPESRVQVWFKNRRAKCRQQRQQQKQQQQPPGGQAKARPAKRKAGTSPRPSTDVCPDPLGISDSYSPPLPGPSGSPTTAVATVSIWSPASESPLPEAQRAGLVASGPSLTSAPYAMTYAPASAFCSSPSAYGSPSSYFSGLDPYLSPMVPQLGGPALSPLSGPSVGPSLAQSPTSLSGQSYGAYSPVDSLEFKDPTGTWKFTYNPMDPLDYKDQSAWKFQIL
ELF1, sequence (P32519 whole entry): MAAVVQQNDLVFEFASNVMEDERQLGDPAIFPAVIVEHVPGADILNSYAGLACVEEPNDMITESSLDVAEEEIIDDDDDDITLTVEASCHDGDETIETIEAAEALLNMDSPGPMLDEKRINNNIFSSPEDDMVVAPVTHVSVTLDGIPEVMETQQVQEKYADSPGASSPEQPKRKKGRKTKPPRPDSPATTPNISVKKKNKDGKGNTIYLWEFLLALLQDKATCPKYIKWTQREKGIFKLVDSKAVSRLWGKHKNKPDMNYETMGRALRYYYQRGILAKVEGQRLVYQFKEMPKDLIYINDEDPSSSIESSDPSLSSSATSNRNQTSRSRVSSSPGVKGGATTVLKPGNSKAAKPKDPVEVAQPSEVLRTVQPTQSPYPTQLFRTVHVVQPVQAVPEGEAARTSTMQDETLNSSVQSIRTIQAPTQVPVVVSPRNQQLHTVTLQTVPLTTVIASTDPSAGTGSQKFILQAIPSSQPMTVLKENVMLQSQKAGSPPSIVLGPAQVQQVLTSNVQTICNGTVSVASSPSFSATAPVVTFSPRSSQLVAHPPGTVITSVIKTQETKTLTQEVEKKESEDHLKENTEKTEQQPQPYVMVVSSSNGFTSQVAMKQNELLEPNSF
ETV5, sequence (P41161 whole entry): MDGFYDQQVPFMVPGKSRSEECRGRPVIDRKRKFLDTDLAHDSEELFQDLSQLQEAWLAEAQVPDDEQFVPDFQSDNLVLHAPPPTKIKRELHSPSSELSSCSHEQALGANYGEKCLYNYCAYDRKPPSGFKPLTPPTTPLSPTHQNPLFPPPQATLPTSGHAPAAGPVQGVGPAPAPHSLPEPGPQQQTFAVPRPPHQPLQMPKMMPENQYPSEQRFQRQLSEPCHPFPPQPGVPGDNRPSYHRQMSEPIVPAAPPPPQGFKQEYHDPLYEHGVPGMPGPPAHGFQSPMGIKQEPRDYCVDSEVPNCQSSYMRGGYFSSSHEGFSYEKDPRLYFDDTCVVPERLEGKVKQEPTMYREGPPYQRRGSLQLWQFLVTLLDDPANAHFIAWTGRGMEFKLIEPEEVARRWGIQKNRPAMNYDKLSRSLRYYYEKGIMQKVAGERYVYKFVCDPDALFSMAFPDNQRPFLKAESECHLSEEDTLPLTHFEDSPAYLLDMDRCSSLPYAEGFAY

On to CAGATT, for which the binding signal in the test with FLI1 was 1.07 fold enrichment (6-mer frequency, TF over GST control); with ELK1 it was 1.05 fold enrichment (6-mer frequency, TF over GST control); with ERG, 1.06 fold enrichment (6-mer frequency, TF over GST control); with ELF1 it was 1 fold enrichment (6-mer frequency, TF over GST control); with EHF, 1.01 fold enrichment (6-mer frequency, TF over GST control); with SPI1, 1.03 fold enrichment (6-mer frequency, TF over GST control). For the same sequence, the binding signal with SPIB is 1.02 fold enrichment (6-mer frequency, TF over GST control); with ELK3, 1.12 fold enrichment (6-mer frequency, TF over GST control); with FEV, 1 fold enrichment (6-mer frequency, TF over GST control); in the test with ETV5 it was 1 fold enrichment (6-mer frequency, TF over GST control); in the test with HSF1 it was 1.75 fold enrichment (6-mer frequency, TF over GST control); with ELF4, 1.06 fold enrichment (6-mer frequency, TF over GST control). In addition, the binding signal with ELK4 is 1.01 fold enrichment (6-mer frequency, TF over GST control); in the test with ETV2, 1.02 fold enrichment (6-mer frequency, TF over GST control); with ELF3, 1.06 fold enrichment (6-mer frequency, TF over GST control); with CRX, 2.1 fold enrichment (6-mer frequency, TF over GST control); with ETV1, 1.03 fold enrichment (6-mer frequency, TF over GST control).
